Bioassay records (PubChem)
Only a sample is shown.
aSyn 5UTR act: Activators via SNCA 5'UTR binding, MLPCN. alpha-synuclein 5'UTR reporter, activators screen. activity score, % (tested at 7.5 µM), hits read low. 7.1% of 300,000 active; in the data active means activity score below about -60%
* marks the source's active call; other numbers are inactive results.

SMILES	aSyn 5UTR act
C/C(N)=C(/C#N)C(=O)CSc1nnc(Nc2cccc(C)c2)s1	-180*
CCN1CCCC(OC(=O)c2cc(-c3ccc(C)cc3)nc3ccccc23)C1 (configuration not stated)	-94*
C(=C\c1nc(-c2cccnc2)no1)/c1ccccc1	-153*
Cc1ccc(C(=O)O/N=C(\N)c2ccccc2)c(Cl)c1	85
CCOC(=O)c1c(NC(=O)/C=C/c2ccc(C)o2)sc(C)c1C	-108*
CCSc1nnc(NC(=O)/C=C/c2ccco2)s1	-320*
Cc1ccc(O)c(C2=Nc3ccccc3C2(C)C)c1	-157*
CCc1ccc(NC(=O)c2cnccn2)cc1	-138*
COc1ccc(-c2ncc(CN3CCN(CCC(C)C)C(CCO)C3)cn2)cc1 (configuration not stated)	-111*
CCCc1cc(=O)[nH]c(-n2[nH]c3c(c2=O)CCCC3)n1	56
Nc1[nH]c(N=NC(=O)c2ccccc2O)c2ccccc12	-150*
Cc1cccc(NC(=S)NC(=O)c2cccs2)n1	-140*
CSc1ccccc1NC(=O)c1cc(-c2ccc3c(c2)OCO3)on1	-128*
O=C(Nc1ccc(Br)cc1)c1ccc(CSC2=NCCS2)cc1	-132*
Oc1ccccc1/C=N/Nc1cccc2cccnc12	-234*
Cc1ccc(NC(=O)OCCNC(=O)OC(C)C)cc1	-73*
Nc1nc(-c2ccc3ccccc3c2)cs1	-193*
CC(=O)c1cccc(OCc2cc(C(=O)N(C)Cc3ccc(C)o3)no2)c1	-68*
Cc1ccc2nc(-c3ccc(NC(=O)CN4C(=O)NC(C)(c5ccc(OC(F)F)cc5)C4=O)cc3)sc2c1 (configuration not stated)	-136*
Cc1ccc(N2C(=O)c3ccc(N)cc3C2=O)cc1C	-131*
COc1ccc(C(C)NCCC(c2ccc(OC(C)C)cc2)c2ccccc2OC)cc1 (configuration not stated)	93
O=C(Nc1ccc2nc(-c3ccc(Br)o3)[nH]c2c1)c1ccco1	-106*
O=C(CCS(=O)(=O)c1ccccc1)Nc1nc2cc3c(cc2s1)OCO3	-65*
CN(CCc1ccccn1)C(=O)CCc1nnc(CCCc2ccccc2)o1	-91*
Cc1ccc2c(c1)NC(=O)c1cccnc1N2	-140*
SMILES	aSyn 5UTR act
c1cncc(-c2nc3cc4ccccc4cc3[nH]2)c1	-79*
CC(=O)c1sc(N/N=C2\CC3CC2C(C)C3(C)C)nc1C (configuration not stated)	-101*
CCN1/C(=C/c2ccc3cc(C)ccc3[n+]2CC)Sc2ccc3sccc3c21	131
N#C/C(=N\Nc1ccccc1)C(=N)N1CCCCCC1	-171*
Fc1cccc(NC(=S)NNc2ccccc2)c1	-140*
Cc1ccc(C)c(NC(=O)c2cc3ccccn3n2)c1	-196*
CCCC(=O)N(CCN1CCOCC1)c1nc2c(F)cc(F)cc2s1	-86*
Clc1ccc(-c2cnc(Oc3ccccc3)nc2)cc1	-216*
CCc1ccc(OCc2ccc(C(=O)O)o2)cc1	-145*
CCOC(=O)C(=Cc1ccc(Br)cc1)C(=O)OCC	-121*
CCOC(=O)Cc1ccc2sc(-c3ccccc3)nc2c1	-82*
O=C(C1=C[C@@H](c2csc3ccccc23)C[C@@H](OCc2ccc(CO)cc2)O1)N1CCN(Cc2ccc3c(c2)OCO3)CC1	69
CCc1c(C)nc2cc(-c3ccc(Cl)cc3)[nH]n2c1=O	-98*
O=C1c2ccccc2NC(c2ccccn2)N1c1ccc(Cl)cc1 (configuration not stated)	-138*
Fc1ccc(/C=C/c2nnc(-c3cccs3)o2)cc1	-129*
COc1ccc(N/N=C(/N=Nc2nc(C)cc(=O)[nH]2)c2ccccc2)cc1	85
Cc1ccc(C(=O)NCC(=O)Nc2cc(C)ccn2)cc1	-66*
Brc1ccc(-c2nc(-c3cccnc3)no2)o1	-164*
COC(=O)c1sccc1N/N=C/c1cccc(Oc2ccccc2)c1	-64*
CCC(C)NC(=O)Nc1ccc(Br)cc1 (configuration not stated)	-73*
CCCCOc1ccc(-c2nnn(CC(=O)NCc3ccco3)n2)cc1	-165*
Cc1cc(NC(=O)c2coc(=O)c(Br)c2)ccc1C(C)C	-75*
CC1CC(C)CN(S(=O)(=O)c2ccc(C(=O)NCCCn3ccnc3)cc2)C1 (configuration not stated)	98
CCc1nnc(NC(=O)CSc2ccc(-c3nc4ccccc4[nH]3)cn2)s1	-187*
CC(=O)c1sc(N/N=C\c2ccc(Br)cc2)nc1C	-79*
SMILES	aSyn 5UTR act
CCC(=O)Nc1nc(-c2ccc3c(c2)OCCO3)cs1	-136*
O=C(Nc1ccc(Cl)cc1C(F)(F)F)c1ccc(Cl)cc1	-104*
C=CCN1/C(=C2/SC(=S)N(C)C2=O)Sc2ccccc21	-65*
Oc1[nH]c2ccccc2c1N=Nc1ccccc1	-123*
Cc1ccc(NC(=S)Nc2cc(C)on2)cc1	-71*
CN(C)c1ccc(/C=C(\C#N)c2ccccn2)cc1	102
Cc1ccccc1Nc1n[nH]c(C)c1[N+](=O)[O-]	-65*
O=C(OCc1nnc(-c2ccccc2)o1)C12CC3CC(CC(Br)(C3)C1)C2	-105*
O=C(CC1Nc2ccccc2NC1=O)Nc1ccc2c(c1)OCO2 (configuration not stated)	-108*
O=c1[nH]c(/C=C/c2ccc(Br)cc2)nc2ccccc12	-169*
COc1cc(OC)cc(C(=O)Nc2ccc(-n3cnnn3)c(C)c2)c1	-93*
N#Cc1cc(C#N)c(N2CCN(c3cccc(Cl)n3)CC2)nc1N	-85*
COc1ccc(-c2nc(-c3ccc(NC(=O)c4ccc(Br)o4)cc3)no2)cc1OC	-136*
COc1ccc(NC(=O)c2cc3cc(OC)ccc3oc2=N)cc1	-63*
Brc1ccc(C2C3=C(Nc4ncnn42)c2ccccc2OC3c2ccncc2)cc1 (configuration not stated)	71
Cc1ccc(C)n1-c1ccc(C(=O)Nc2ccccc2F)cc1	-157*
O=C(Oc1ccc(-c2cnc3ccccc3n2)cc1)c1cccc([N+](=O)[O-])c1	-183*
CC1CN(C(=O)c2ccc(COc3ccc(C(C)C)cc3)o2)CC(C)O1 (configuration not stated)	-110*
COc1ccc(C2CC(=O)N(C)c3ccccc3S2)cc1OC (configuration not stated)	-87*
O=C1NC(c2ccccn2)Nc2sc3c(c21)CCC3 (configuration not stated)	-124*
COc1ccc(-c2cn(CC3CCCCC3)nn2)cc1	-120*
CC(=O)Nc1c(-c2ccc3ccccc3c2)nc2ccccn12	-124*
O=C(CCCc1ccccc1)NC12CC3CC(CC(C3)C1)C2	-151*
CCN(CC)C(=O)COc1ccc(-c2ccccc2)cc1	-116*
CC1CCCCC1NC(=O)/C=C/c1nc2ccccc2s1 (configuration not stated)	-148*
SMILES	aSyn 5UTR act
COc1ccc(C(=O)Nc2ccc(SC(F)F)cc2)cc1	-160*
COc1cccc(C(=O)Nc2nc(C)cs2)c1	-142*
Cc1ccc2[nH]c(=O)c(C3C(C#N)=C(N)Oc4c3ccc3cccnc43)cc2c1 (configuration not stated)	75
N#CCSc1nc(-c2ccccc2)cs1	-75*
CCCn1c(O)c(C=Nc2ccccc2)sc1=S	-86*
COc1ccc(N(CC(=O)Nc2ccc3c(c2)OCCO3)S(C)(=O)=O)c(OC)c1	-71*
O=C(NNC(=S)Nc1ccccc1Cl)c1ccccc1Br	-94*
Cc1cnc(NC(=O)c2cc3c(C)nn(-c4ccccc4)c3s2)s1	-66*
O=C(/C=C/c1cc(Br)ccc1F)Nc1cccnc1	-118*
O=C(c1ccco1)N1CCN(c2ccc(Cl)cc2)CC1	-130*
